# Assay outcomes from PubChem.
# GLP1R ag = GLP-1 receptor (human) agonism; P43220; HEK293 GLP-1R CRE-luciferase, luminescence, 4-6 h; cells express a hypersensitive GLP-1R form; Potency, µM (series often up to 45.6 µM), inactives show top-dose activation, hits mostly activators; actives 0.007% (n = 380,000); AID 624172; further: potency means the concentration at half of the fitted maximal effect; % of control where 0% means no effect
# Target sequence (P43220 whole entry, looked up): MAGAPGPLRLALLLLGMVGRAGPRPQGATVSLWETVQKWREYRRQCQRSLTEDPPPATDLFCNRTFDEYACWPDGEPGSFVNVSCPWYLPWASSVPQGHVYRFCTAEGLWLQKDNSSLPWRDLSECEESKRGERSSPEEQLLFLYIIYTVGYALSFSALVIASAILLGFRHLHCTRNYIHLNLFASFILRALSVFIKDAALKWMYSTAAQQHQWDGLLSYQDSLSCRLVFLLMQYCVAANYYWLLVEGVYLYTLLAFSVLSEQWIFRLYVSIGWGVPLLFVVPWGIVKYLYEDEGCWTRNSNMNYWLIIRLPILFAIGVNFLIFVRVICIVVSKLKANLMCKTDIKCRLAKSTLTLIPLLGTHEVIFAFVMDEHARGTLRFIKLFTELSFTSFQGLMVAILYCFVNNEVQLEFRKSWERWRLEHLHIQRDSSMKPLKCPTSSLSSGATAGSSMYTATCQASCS
# MmCpn inh = blocks the Methanococcus maripaludis chaperonin Mm-Cpn | purified Mm-Cpn ATPase, ADP Transcreener TR-FRET | Potency, µM (highest dose often 76.9 µM), without a hit: at the top dose activity, negative = inhibition, usual class: inhibitors | actives 0.031% (n = 330,000); further: potency means the concentration at half of the fitted maximal effect; on the % scale 0 is the no-effect control and ±100 the full control effect; nearly all actives have a fitted effect of over 80% in size
#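 Purified archaeal Mm-CPN (25nM final) preincubated 10 min at 37degC with compound, then 10uM ATP for 30 min at 37degC; ADP measured by HTRF Transcreener TR-FRET; buffer 30 mM TRIS pH 7.4, 100mM KCl, 5mM MgCl2, 1mM DTT.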
# uPA surface inh = cell surface uPA generation inhibition; cell surface uPA generation assay, qHTS; Potency, µM (top dose mostly 38.3 µM), without a hit: at the highest dose activity change, negative = inhibition, actives largely listed as inhibitors; actives 0.31% (n = 330,000); active means well fitted inhibition curve with a large enough effect; inconclusive means small, poorly fitted or top-dose-only effect; inactive means no such curve, though single readings can be large or run the other way; tested in mouse RAW 264.7 cells; further: potency means the concentration at half of the fitted maximal effect; on the % scale 0 is the no-effect control and ±100 the full control effect; nearly all actives have a fitted effect of over 55% in size
# GLP1R inv ag = acts as inverse agonist at human GLP-1 receptor | HEK293 GLP-1R CRE-luciferase, luminescence, 24 h; GLP-1R form is constitutively active | P43220 | actives 1.6% (n = 410,000) | Potency, µM (titrated, usually from 38.3 µM), for inactives: at the highest dose activity change, negative = inhibition, most hits filed as inhibitors; further: potency means the concentration at half of the fitted maximal effect; on the % scale 0 is the no-effect control and ±100 the full control effect; nearly all actives have a fitted effect of over 55% in size
#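 Assay principle: reduced luminescence from a cAMP-responsive reporter in HEK293 cells co-expressing a constitutively active GLP-1R. Conditions: 24 hr compound incubation, 37 deg C, 5% CO2.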
# HEK293 tox = cytotoxicity in counter-screen for GLP-1R inverse agonists; HEK293 cAMP-luciferase reporter cells, luminescence, 24 h; Potency, µM (series often up to 38.3 µM), inactives show top-dose activity change, negative = inhibition, most hits filed as inhibitors; actives 0.13% (n = 410,000);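 further: loss of luciferase light is scored as toxicity; potency means the concentration at half of the fitted maximal effect; on the % scale 0 is the no-effect control and ±100 the full control effect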
#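 To flag toxic compounds, the library was rerun on cells for 24 hr at 37 deg C and 5% CO2. Viability-linked luminescence was captured 12 min after adding luciferase detection reagent.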
# CCT chaperon mod = cytosolic chaperonin activity modulation | actives 0.3% (n = 360,000) | activity change, % (concentration not given with the values), hits read low | AID 651819 | purified chaperonin ATPase assay, HTRF ADP detection, 30 min; in the data active means activity change below about -30%; further: on the % scale 0 is the no-effect control and ±100 the full control effect
#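 Enzyme 40 or 20 nM (batch-dependent) in Tris pH 7.4/KCl/MgCl2/DTT; cpd 76 uM single point; ATP 10 uM; 30 min 37 °C; Transcreener ADP HTRF detection, 30 min RT; ratio 665/615.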
# * = called active by the depositor; ? = inconclusive; · = not tested or not shown. Hits are enriched below; roughly 2.2% of the tested compounds scored in any of these assays. Unless noted, the call rests on the fitted dose curve; in most records, active means well fitted curve in the direction sought with a large enough effect; inconclusive means small, poorly fitted or top-dose-only effect, or another doubt; inactive means no such curve, though single readings can be large; an effect the other way counts as inactive or inconclusive.
SMILES,GLP1R ag,MmCpn inh,uPA surface inh,GLP1R inv ag,HEK293 tox,CCT chaperon mod
OC(c1ccccc1)(c1nc(/C=C/c2ccc(C(F)(F)F)cc2)cs1)C(F)(F)F (stereo not drawn),-2.0%,·,·,7.94µM*,?,-0.5
CCCNC(=O)c1onc(CSc2ccc(Cl)cc2)c1C(=O)NCCC(C)C,9.0%,·,6.1%,10µM*,0.4%,-1.9
COc1ccc(Nc2nc3c(S(=O)(=O)c4ccc(Br)cc4)nnn3c3ccsc23)c(OC)c1,·,·,·,11.6%,19.9%,·
Cc1ccc(CNC(=O)c2nc(S(=O)(=O)Cc3ccc(C)cc3)ncc2Cl)cc1,·,·,·,1.6%,-5.8%,·
CC(=O)C(C(c1ccccc1)c1c[nH]c2ccccc12)[N+](=O)[O-] (stereo not drawn),7.8%,-1.2%,?,?,16.4%,1.1
COc1ccc(NC(=O)CSc2nc3c(oc4ccccc43)c(=O)n2-c2ccccc2)cc1OC,·,·,·,2.4%,-8.9%,·
CCN(CC)CCCC(C)Nc1nccc2c(Cl)cccc12 (stereo not drawn),-4.7%,·,-2.9%,4.47µM*,?,2.2
Cc1ccc(OCCCC(=O)Nc2ccc(Cl)c(S(=O)(=O)N3CCOCC3)c2)cc1,-3.6%,-0.3%,?,11.2µM*,-2.1%,-0.8
Cc1ccc(/C=N/n2c(-c3ccccc3)csc2=S)cc1,-3.9%,·,·,·,·,·
O=C1Nc2ccccc2/C1=N\N=C\c1ccc(O)c(O)c1,15.2%,-2.3%,-6.5%,25.0%,11.2µM*,-21.8
CCN(CC)c1ccc(C(=C2C=CC(=[N+](CC)CC)C=C2)c2ccc(N(CC)CC)cc2)cc1,-4.0%,·,?,?,?,-1.2
COc1ccc(OCc2cc(C(=O)NCC3CCOCC3)no2)c(Cl)c1,15.6%,0.1%,-1.8%,-21.7%,-8.8%,1.5
COc1ccc(C(=O)Nc2cc(S(=O)(=O)c3ccc(Cl)cc3)c(O)c(C)c2C)cc1,0.7%,·,·,?,-9.6%,·
COc1ccc(-n2nc3c(c2NC(=O)COc2ccccc2F)CS(=O)(=O)C3)cc1,11.2%,1.2%,-8.6%,40.4%,1.7%,-32.2*
O=C1N[C@H](Cc2ccccc2)COC(=O)[C@@H](Cc2ccc(F)cc2)CC/C=C/C[C@H]1CC(=O)N(CCO)Cc1ccccc1,3.0%,-2.4%,?,-0.8%,-2.3%,-2.5
Cc1ccc(OCCNC(=O)c2cccc(S(=O)(=O)NCc3ccccc3)c2)cc1,3.6%,0.4%,-12.8%,5.01µM*,?,-1.9
Cc1ccc(CSC2=NC(C)(C)Nc3ccccc32)c(C)c1,·,·,·,10µM*,0.0%,·
COCCCNC(=O)c1ccc(-n2c(-c3ccccc3)cc3c2CCC(C)C3)cc1 (stereo not drawn),·,·,·,10µM*,-22.0%,·
CCc1cccc(C)c1Nc1c(-c2ccc(SC)cc2)nc2sccn12,·,·,·,?,1.1%,·
C[C@@H]1CN([C@H](C)CO)C(=O)CCCn2cc(nn2)CO[C@H]1CN(C)S(=O)(=O)c1ccccc1F,5.6%,·,·,1.7%,-13.4%,-0.3
O=c1[nH]c(/C=C\c2cccc(O)c2)nc(O)c1[N+](=O)[O-],-1.0%,-1.0%,1.1%,4.4%,-0.1%,0.1
Cn1cnc(S(=O)(=O)N2CCN(c3ccc(Cl)cc3)CC2)c1,-1.4%,0.7%,3.0%,-7.0%,?,-0.9
CC(O)(c1ccc(F)c(F)c1)c1nc(/C=C/c2ccc(C(F)(F)F)cc2)cs1 (stereo not drawn),-4.2%,·,·,?,-13.2%,-1.0
C=CCN1c2ccccc2[C@]23C[C@@H](C(=O)OC)N(C(=O)c4cc(C)oc4C)C2=NC(C(=O)OC)=C(C(=O)OC)[C@H]13,0.5%,0.7%,5.62µM*,?,?,-2.0
COc1cc(CN2CCN(S(=O)(=O)c3ccccc3)CC2)cc(OC)c1OC,2.6%,1.4%,33.0%,9.0%,25.6%,-0.5
CCOc1cccc(C2c3[nH]c4ccccc4c3CCN2C(=O)c2ccccc2F)c1 (stereo not drawn),·,·,·,5.62µM*,-6.3%,·
Cc1nc(-c2ccccc2)sc1C(=O)NN,-5.3%,-1.2%,10µM*,-19.2%,-17.8%,-1.9
Cc1ccc(S(=O)(=O)Nc2ccc(NC(=O)Nc3ccc(F)cc3F)cc2)cc1,2.2%,1.5%,3.6%,5.62µM*,-4.0%,-1.3
